Bioassay records deposited in PubChem by Buhrlage Lab, Dana-Farber Cancer Institute and Novartis Institutes for BioMedical Research (Cambridge, Mass).
USP17 inh: blocks human USP17 ubiquitin-rhodamine cleavage; A8MUK1; purified USP17, Ub-rhodamine cleavage fluorescence, 3 h; inhibition, % at 50 µM; 6.5% of 47,000 active
Target sequence (A8MUK1 whole entry, looked up): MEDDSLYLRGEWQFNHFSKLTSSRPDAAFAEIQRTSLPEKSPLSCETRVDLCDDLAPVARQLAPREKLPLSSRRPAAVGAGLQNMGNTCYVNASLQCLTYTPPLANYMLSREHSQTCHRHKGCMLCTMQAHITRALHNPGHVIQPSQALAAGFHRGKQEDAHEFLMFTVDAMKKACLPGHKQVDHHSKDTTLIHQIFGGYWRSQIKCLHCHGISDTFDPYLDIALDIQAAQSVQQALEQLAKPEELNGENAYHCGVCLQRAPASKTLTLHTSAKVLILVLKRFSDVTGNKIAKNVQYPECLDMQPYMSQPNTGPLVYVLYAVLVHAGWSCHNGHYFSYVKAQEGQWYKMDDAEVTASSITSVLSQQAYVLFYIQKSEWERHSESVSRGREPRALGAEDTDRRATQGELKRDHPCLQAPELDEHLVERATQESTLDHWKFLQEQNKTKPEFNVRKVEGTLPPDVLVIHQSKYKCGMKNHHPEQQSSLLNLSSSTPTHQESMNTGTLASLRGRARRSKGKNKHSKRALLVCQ
USP30 block: human USP30 deubiquitinase inhibition; Q70CQ3; purified USP30, Ub-rhodamine cleavage fluorescence; inhibition, % at 25 µM; 5.3% of 47,000 active; AID 1645860
USP8 inh: human USP8 deubiquitinase inhibition; purified USP8, Ub-rhodamine cleavage fluorescence, 30 min; inhibition, % at 20 µM; 4.2% of 47,000 active; AID 1645853
Numbers without * were called inactive; i = inactive; / = no result given. The list is not random: actives were taken first. Their share in the collection is about 12%. No stated cut-off is given here; in the data, active means inhibition above about 30%; inactive means the rest.

SMILES	USP17 inh	USP30 block	USP8 inh
O=C(Cc1cccc(F)c1)NCC(=O)Nc1nc2ccccc2[nH]1	21	2	-10
O=C(c1cc(Cl)ccc1Cl)N1CCN(c2ccc3nnc(-c4ccco4)n3n2)CC1	61*	10	49*
NC(=O)c1nc(C2CCCCC2)nc2c1[nH]c(=O)n2-c1cccc(Cl)c1	-4	-26	0
COc1cc(NC(=O)c2ccc(Cl)cc2)c(OC)cc1NC(=O)CN1CCOCC1	-27	-36	-19
Cn1c(=O)c2c(nc3n(CCO)c(-c4ccc(Cl)cc4)cn23)n(C)c1=O	5	36*	-11
O=C(Cc1ccc(F)cc1)N1CCN(c2nc3ccc(F)cc3s2)CC1	/	-8	-2
Cc1cc(C(=O)COc2ncnc3sccc23)c(C)n1CC1COc2ccccc2O1 (configuration not stated)	/	-120	6
Cc1cc(-c2cnc(N3CCSCC3)nc2[C@@H]2CCCO2)on1	30	33*	-19
Cc1ccc(Cl)cc1-n1ncc2c1ncn1nc(C3CCCCC3)nc21	34*	24	70*
O=C(Cn1c(=O)n(-c2ccc(F)cc2)c(=O)c2oc3ccccc3c21)NC1CCCC1	-13	-9	7
Cc1cc2nc(/C=C/c3ccccc3)n(Cc3cccc(F)c3)c2cc1C	-6	0	-18
COc1cc(C(=O)Nc2ncc3c(n2)CC(c2ccc(C)cc2)CC3=O)cc(OC)c1OC (configuration not stated)	-10	-1	-9
COc1ncccc1C(=O)N1CCC(c2ccnc3cc(C)nn23)CC1	11	13	17
Cc1cc(-c2cccc(C(=O)O)c2)nc(C2CCCN(C(=O)C(C)(C)C)C2)n1 (configuration not stated)	0	9	-2
O=C(Cc1ccccc1)N1CCC(c2nc3c(nnn3Cc3ccc(F)cc3)c(=O)[nH]2)CC1	3	31*	20
Cc1ccc(Cn2nnc3c(=O)[nH]c(C4CCN(C(=O)Cc5ccccc5)CC4)nc32)cc1	3	4	-4
COCC1CN(S(=O)(=O)c2cccc(C)c2)Cc2ccnn2C1 (configuration not stated)	-13	0	-52
O=C(Nc1noc(-c2ccccc2)n1)c1ccc(Br)cc1	21	25	38*
Cn1cccc1C(=O)C(=O)Nc1ccc(Cl)cc1Cl	12	20	16
Cc1ccc(C(=O)Nc2ccc(Cl)cn2)c(C)c1	12	15	-111
CCS(=O)(=O)NCC1CCN(c2ncccn2)CC1	11	10	4
CCN1C(=O)[C@@]2(c3ccccc31)[C@@H]1C(=O)N(c3cccc(Br)c3)C(=O)[C@@H]1[C@@H]1CCCN12	-5	-101	-73
COc1ccc(OC)c2sc(N(Cc3ccncc3)C(=O)c3ccco3)nc12	24	43*	16
CCN(CC)CCn1c(NC(=O)c2ccc(S(=O)(=O)N3CCOCC3)cc2)nc2ccccc21	8	3	70*
COc1ccc(CCNCc2c(C(=O)O)c(C)n(-c3ccccc3)c2C)cc1OC	-12	-20	-13
SMILES	USP17 inh	USP30 block	USP8 inh
Cc1ccc(C)c(Cn2nnc3c(=O)[nH]c(C4CCN(S(=O)(=O)c5cccc6ccccc56)CC4)nc32)c1	27	-8	-6
CC1Cc2ccccc2N1S(=O)(=O)c1cccc(C(=O)OCC(=O)Nc2cc(F)ccc2F)c1 (configuration not stated)	-1	-16	3
Cc1nc2ccc(NC(=O)COc3ccccc3F)cc2s1	-7	-10	0
COc1ccc2nc(-c3ccc(NC(=O)c4cccc(OC)c4OC)cc3)cn2n1	81*	-28	4
Cc1cc(C)c(NC(=O)CSC2=C(C#N)C(c3ccc(C)o3)C3=C(CCCC3=O)N2)c(C)c1 (configuration not stated)	19	35*	-26
CCOc1c(CC)cnc2c1c(=O)n(CC(=O)NCc1ccc(F)cc1)c(=O)n2C	5	17	7
Cc1cc(NC(=O)c2ccccc2F)ccc1-c1cc2ccccc2oc1=O	5	12	-22
COc1ccccc1OCC(=O)Nc1ccc(-c2nc3ccccc3s2)cc1	-16	-51	0
CCOC(=O)c1sc2ccccc2c1S(=O)(=O)Nc1ccccc1Cl	-16	-8	-241
Cc1cc(C(=O)N2C[C@@H]3C[C@@]4(C)[C@H](CCCC[C@@H]24)N3)nc(N2CCOCC2)n1	-7	-1	-4
O=C(C1CCCC1)N1CCC(c2nc3c(nnn3Cc3c(Cl)cccc3Cl)c(=O)[nH]2)CC1	12	44*	4
CCOC(=O)c1cnc2ccc3c[nH][nH]c3c2c1=O	9	20	30
COc1ccc(CN2C(=O)c3cccnc3C2Nc2cccc(C#N)c2)cc1 (configuration not stated)	-4	-4	-32
NC(=O)C1(Cc2ccc(-c3ccccc3)cc2)CCN(C(=O)Cc2ccccc2)CC1	10	-5	-43
O=C(NCCc1nc2ccccc2[nH]1)c1cc2ccccc2o1	-2	-3	1
CC1CCCCN1CCNC(=O)c1cc2occc2c(Nc2ccc(F)cc2)n1 (configuration not stated)	-6	-111	-10
Cc1ccc(S(=O)(=O)N2CCN3Cc4ccccc4N(C)CC3C2)cc1 (configuration not stated)	-155	i	-281
CCNc1nc(SCC(C)=O)nc2sc3c(c12)CCC(C)C3 (configuration not stated)	58*	34*	2
CC(=O)c1ccc(NC(=O)CN2CCc3ccccc3C2)cc1	-8	-9	4
CCOc1ccc(NC(=O)Cn2cc(-c3ccccc3)c3ncn(C4CC4)c(=O)c32)cc1	-44	-308	-9
C=C(C/C=C/C(C)(C)O)[C@H]1CC[C@]2(C)[C@@H]1CC[C@@H]1[C@@]3(C)CC[C@H](O)C(C)(C)[C@@H]3CC[C@]12C	15	27	2
Clc1ccc(-c2cnc(N3CCOCC3)nc2)cc1	13	44*	16
CN1[C@@H](CCC(=O)N2CCC(O)CC2)CNC(=O)[C@@H]2[C@H]1CCN2Cc1ccc(F)cc1	-65	14	38*
Nc1c(C(=O)NCCc2ccccc2)nnn1-c1ccc(F)cc1	61*	9	5
O=C(CN1C(=O)COc2cc(S(=O)(=O)N3CCCC3)ccc21)NC1CCCCC1	-6	1	-11
SMILES	USP17 inh	USP30 block	USP8 inh
O=C(CN1CCN(Cc2ccc3c(c2)OCO3)CC1)N1CCCCC1	-6	8	0
COc1ccccc1CNC(=O)COc1ccccc1-c1nnc(-c2ccccc2)o1	19	31*	6
CC(=O)c1c(O)c2ccccc2n(C2CCCCC2)c1=O	-47	-115	49*
CCN1CCc2nc(-c3ccccc3)n(CC(=O)N3CCOc4ccc(C)cc43)c(=O)c2C1	14	-43	59*
Cc1ccc(C(C(=O)NC2CCCCC2)N(Cc2ccc3c(c2)OCO3)C(=O)CCCC(=O)Nc2ccccn2)cc1 (configuration not stated)	9	18	9
O=C(CCc1nc(CSc2nnc(-c3ccco3)o2)no1)Nc1ccccc1	-33	-33	-195
Cc1oc2ncn3nc(-c4cc(-c5ccc(F)cc5)n[nH]4)nc3c2c1C	-28	-70	-2
Cc1ccc(C(C(=O)NC2CCCCC2)N(C(=O)CCCC(=O)Nc2ccccn2)c2ccc3c(c2)OCCO3)cc1 (configuration not stated)	48*	38*	8
Cc1ccc(N(Cc2ccc3c(c2)OCO3)C(=O)c2cccs2)cc1	19	30	3
CCOC(=O)c1cc2c(ccn2C)n1CC(=O)NC(c1ccccc1)c1ccccc1	23	-153	65*
COc1ccc2c(c1)OC1(CCN(C(=O)c3csc4c3CCC(C)C4)CC1)CC2=O (configuration not stated)	-9	-13	-5
Cc1cccc(-c2cc(CC3(C(=O)O)CCCN(C(=O)C4CCCC4)C3)on2)c1 (configuration not stated)	11	-3	-3
Cc1ccc(S(=O)(=O)N2CCC(c3c(C)[nH]c4ccccc34)CC2)cc1	10	-28	10
